Measured values from PubChem BioAssay (EPA / NIEHS).
Inconclusive results are not listed. Calls of active or inactive are those of the source. How the source made its calls: active means hit-call score of the fitted dose curve at least 0.9, where 1 is the maximum; inconclusive means response in the unintended direction; inactive means score below 0.9.

These compounds were tested against human Fibroblast Growth Factor Receptor 1 (FGFR1), FGFR1 (gene 2260) (UniProt P11362) (assay: NVS_ENZ_hFGFR1: NovaScreen (NVS) Enzymatic Assay for human Fibroblast Growth Factor Receptor 1 (FGFR1) (AID 2283159);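 on AC50: hits lower the signal so potencies describe inhibitors of the kinase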).
Chain of human Fibroblast Growth Factor Receptor 1 (FGFR1), FGFR1 (gene 2260) (P11362 whole entry, looked up): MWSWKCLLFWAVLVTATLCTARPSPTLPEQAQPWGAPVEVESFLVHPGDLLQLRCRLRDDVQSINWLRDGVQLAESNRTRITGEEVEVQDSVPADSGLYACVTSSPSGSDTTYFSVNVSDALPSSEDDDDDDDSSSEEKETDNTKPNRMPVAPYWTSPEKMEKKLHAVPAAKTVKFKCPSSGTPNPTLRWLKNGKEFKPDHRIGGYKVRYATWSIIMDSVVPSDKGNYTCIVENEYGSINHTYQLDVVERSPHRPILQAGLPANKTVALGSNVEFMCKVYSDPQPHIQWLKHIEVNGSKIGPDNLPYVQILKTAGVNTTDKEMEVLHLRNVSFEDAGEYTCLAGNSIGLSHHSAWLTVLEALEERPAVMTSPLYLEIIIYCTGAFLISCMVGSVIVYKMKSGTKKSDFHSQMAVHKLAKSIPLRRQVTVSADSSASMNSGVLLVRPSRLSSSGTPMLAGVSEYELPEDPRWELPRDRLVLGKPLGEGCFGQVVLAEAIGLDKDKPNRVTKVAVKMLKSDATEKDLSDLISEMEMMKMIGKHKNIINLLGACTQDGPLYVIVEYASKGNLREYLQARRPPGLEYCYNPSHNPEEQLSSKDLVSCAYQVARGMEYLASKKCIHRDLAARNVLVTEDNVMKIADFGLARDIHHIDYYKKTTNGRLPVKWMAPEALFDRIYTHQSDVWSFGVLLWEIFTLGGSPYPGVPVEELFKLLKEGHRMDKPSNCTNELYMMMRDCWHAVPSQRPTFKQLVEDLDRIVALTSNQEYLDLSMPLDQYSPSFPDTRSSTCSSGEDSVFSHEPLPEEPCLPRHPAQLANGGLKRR
Method: (§1) NVS_ENZ_hFGFR1 is a biochemical, single-readout assay that uses extracted gene-proteins in a cell-free assay. Measurements were taken 1 hour after chemical dosing in a 384-well plate.NVS_ENZ_hFGFR1 is one of one assay component(s) measured or calculated from the NVS_ENZ_hFGFR1 assay. It is designed to make measurements of enzyme activity, a form of enzyme reporter, as detected with fluorescence intensity signals by Fluorescence and electrophoretic mobility shift technology.Data from the assay component NVS_ENZ_hFGFR1 was analyzed into 1 assay endpoint. This assay endpoint, NVS_ENZ_hFGFR1, was analyzed in the positive analysis fitting direction relative to DMSO as the negative control and baseline of activity. Using a type of enzyme reporter, loss-of-signal activity can be used to understand changes in the enzymatic activity as they relate to the gene FGFR1. Furthermore, this assay endpoint can be referred to as a primary readout, because this assay has produced multiple assay endpoints where this one serves a enzymatic activity function. To generalize the intended target to other relatable targets, this assay endpoint is annotated to the kinase intended target family, where the subfamily is receptor tyrosine kinase.
(§2) Binding assays used specific radioligands (tritiated, iodinated) with non-radioactive competitive displacement ligands in agonist or antagonist protocols (as indicated) and various reference compounds and inhibitors to titrate specific binding to receptors and transporters. Most enzyme assays (CYPs, kinases, phosphatases, proteases, HDACs) used recombinant protein and specific substrates (fluorescence mostly, some colorimetric and radioactive) and inhibitors, followed by a biochemical separation of substrate and product. All assays for the biochemical HTS were initially run in duplicate at a single concentration (10 uM for CYP450 assays and 25 uM for all others). […] Each assay was run with positive and negative controls, and concurrent controls on every plate. The follow-up (secondary) screen tested active chemical-pairs in concentration series, as well as a few additional assays not tested in the primary screen, some selected negative inactives, and several cases re-run in the concentration series for confirmatory purposes.
In the case of C=CCc1ccc2c(c1)OCO2, the outcome was “inactive”.
For ClCCOCCCl, the outcome was “inactive”.
In the case of O=C(Oc1ccc(Br)cc1)N1CCN2CCC1CC2, the outcome was “inactive”.
With Oc1ccc2ccc3cccc4ccc1c2c34 the AC50 was 14.9 µM (active).

The compounds below were run against human Mitogen-Activated Protein Kinase 1 (MAPK 1), MAPK1 (gene 5594) (UniProt P28482) (assay: NVS_ENZ_hMAPK1: NovaScreen (NVS) Enzymatic Assay for human Mitogen-Activated Protein Kinase 1 (MAPK 1) (AID 2283175)).
Chain of human Mitogen-Activated Protein Kinase 1 (MAPK 1), MAPK1 (gene 5594) (P28482 whole entry, looked up): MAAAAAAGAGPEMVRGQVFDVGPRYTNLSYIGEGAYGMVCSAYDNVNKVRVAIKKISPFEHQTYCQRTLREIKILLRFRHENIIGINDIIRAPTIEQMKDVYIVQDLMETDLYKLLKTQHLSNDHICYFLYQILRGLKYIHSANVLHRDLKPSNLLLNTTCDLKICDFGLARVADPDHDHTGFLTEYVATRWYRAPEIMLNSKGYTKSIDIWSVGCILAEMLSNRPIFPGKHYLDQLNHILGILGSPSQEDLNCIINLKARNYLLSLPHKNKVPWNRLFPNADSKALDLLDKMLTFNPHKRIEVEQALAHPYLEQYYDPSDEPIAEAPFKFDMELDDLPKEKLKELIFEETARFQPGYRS
Method: as §1, with “NVS_ENZ_hMAPK1” for “NVS_ENZ_hFGFR1”, “plate.NVS_ENZ_hMAPK1” for “plate.NVS_ENZ_hFGFR1”, “NVS_ENZ_hMAPK1,” for “NVS_ENZ_hFGFR1,”, “MAPK1.” for “FGFR1.”, “serine/threonine” for “receptor tyrosine”
(§3) Binding assays used specific radioligands (tritiated, iodinated) with non-radioactive competitive displacement ligands in agonist or antagonist protocols (as indicated) and various reference compounds and inhibitors to titrate specific binding to receptors and transporters. Most enzyme assays (CYPs, kinases, phosphatases, proteases, HDACs) used recombinant protein and specific substrates (fluorescence mostly, some colorimetric and radioactive) and inhibitors, followed by a biochemical separation of substrate and product. All assays for the biochemical HTS were initially run in duplicate at a single concentration (10 uM for CYP450 assays and 25 uM for all others). Assay-chemical combinations meeting a pre-defined threshold (e.g., 30% inhibition and other criteria defined below) were then run in singleton concentration-response format with maximum concentration of 20 uM for CYPs and 50 uM for all others. Each assay was run with positive and negative controls, and concurrent controls on every plate. The follow-up (secondary) screen tested active chemical-pairs in concentration series, as well as a few additional assays not tested in the primary screen, some selected negative inactives, and several cases re-run in the concentration series for confirmatory purposes.
In the case of O=C(Oc1ccc(Br)cc1)N1CCN2CCC1CC2, the outcome was “inactive”.
In the case of O=[N+]([O-])c1ccc(Oc2ccc(Cl)cc2Cl)cc1, the outcome was “inactive”.
With COC(=O)Nc1nc2ccccc2[nH]1 the AC50 was 46.7 µM (active).

Each compound was assayed against human MAP Kinase-Activated Protein Kinase 2 (MAPKAPK2), MAPKAPK2 (gene 9261) (UniProt P49137) (assay: NVS_ENZ_hMAPKAPK2: NovaScreen (NVS) Enzymatic Assay for human MAP Kinase-Activated Protein Kinase 2 (MAPKAPK2) (AID 2283178)).
Chain of human MAP Kinase-Activated Protein Kinase 2 (MAPKAPK2), MAPKAPK2 (gene 9261) (P49137 whole entry, looked up): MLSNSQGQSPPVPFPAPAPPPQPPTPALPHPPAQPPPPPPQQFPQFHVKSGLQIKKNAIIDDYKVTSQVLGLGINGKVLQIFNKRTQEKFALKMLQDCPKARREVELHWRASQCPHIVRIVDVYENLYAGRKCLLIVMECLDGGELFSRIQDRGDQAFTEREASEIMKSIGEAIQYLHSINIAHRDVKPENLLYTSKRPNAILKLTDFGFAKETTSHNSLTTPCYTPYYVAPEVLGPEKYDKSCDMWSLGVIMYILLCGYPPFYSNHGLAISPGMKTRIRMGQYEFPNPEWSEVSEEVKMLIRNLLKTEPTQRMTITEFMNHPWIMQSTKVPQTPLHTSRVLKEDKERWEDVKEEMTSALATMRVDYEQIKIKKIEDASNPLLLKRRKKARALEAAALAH
Outline: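 Cell-free recombinant human MAPKAPK2 activity measured by fluorescence with electrophoretic mobility shift separation of substrate and product, 1 hr after dosing. Loss of signal versus DMSO; primary screen at 25 uM, concentration-response up to 50 uM.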
With O=C(Oc1ccc(Br)cc1)N1CCN2CCC1CC2 the outcome was “inactive”.
For CC(C)N(Cc1ccccc1)C(=O)C(C)(C)C, the outcome was “inactive”.
With CCCSC(=O)N(CCC)CCC the outcome was “inactive”.

Each compound was assayed against human Matrix Metalloproteinase-1 (MMP1), MMP1 (gene 4312) (UniProt P03956) (assay: NVS_ENZ_hMMP1: NovaScreen (NVS) Enzymatic Assay for human Matrix Metalloproteinase-1 (MMP1) (AID 2283181)).
Chain of human Matrix Metalloproteinase-1 (MMP1), MMP1 (gene 4312) (P03956 whole entry, looked up): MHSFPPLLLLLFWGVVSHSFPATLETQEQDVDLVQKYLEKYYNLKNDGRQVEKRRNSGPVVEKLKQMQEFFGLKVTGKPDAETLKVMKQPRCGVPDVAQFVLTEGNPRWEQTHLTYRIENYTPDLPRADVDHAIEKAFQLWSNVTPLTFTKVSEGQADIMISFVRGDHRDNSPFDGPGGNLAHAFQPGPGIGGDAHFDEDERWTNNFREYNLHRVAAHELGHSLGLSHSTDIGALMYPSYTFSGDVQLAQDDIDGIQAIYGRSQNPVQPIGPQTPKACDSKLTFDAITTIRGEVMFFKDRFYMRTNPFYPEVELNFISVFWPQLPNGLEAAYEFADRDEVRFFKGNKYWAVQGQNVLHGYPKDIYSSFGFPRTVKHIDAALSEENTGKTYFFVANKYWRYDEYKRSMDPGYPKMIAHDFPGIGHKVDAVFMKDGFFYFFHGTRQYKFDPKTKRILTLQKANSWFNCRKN
Method: (§4) NVS_ENZ_hMMP1 is a biochemical, single-readout assay that uses extracted gene-proteins in a cell-free assay. Measurements were taken 1 hour after chemical dosing in a 96-well plate.NVS_ENZ_hMMP1 is one of one assay component(s) measured or calculated from the NVS_ENZ_hMMP1 assay. It is designed to make measurements of enzyme activity, a form of enzyme reporter, as detected with fluorescence intensity signals by Fluorescence technology.Data from the assay component NVS_ENZ_hMMP1 was analyzed into 1 assay endpoint. This assay endpoint, NVS_ENZ_hMMP1, was analyzed in the positive analysis fitting direction relative to DMSO as the negative control and baseline of activity. Using a type of enzyme reporter, loss-of-signal activity can be used to understand changes in the enzymatic activity as they relate to the gene MMP1. Furthermore, this assay endpoint can be referred to as a primary readout, because this assay has produced multiple assay endpoints where this one serves a enzymatic activity function. To generalize the intended target to other relatable targets, this assay endpoint is annotated to the protease intended target family, where the subfamily is matrix metalloproteinase.
as §3
With Nc1ccc(N=Nc2ccccc2)cc1 the AC50 was 16.9 µM (active).
In the case of COP(=S)(OC)SCN1C(=O)c2ccccc2C1=O, the AC50 was 11.7 µM (active).
With O=[N+]([O-])c1ccc(Oc2ccc(Cl)cc2Cl)cc1 the outcome was “inactive”.

Each compound was assayed against human Matrix Metalloproteinase-7 (MMP7), MMP7 (gene 4316) (UniProt P09237) (assay: NVS_ENZ_hMMP7: NovaScreen (NVS) Enzymatic Assay for human Matrix Metalloproteinase-7 (MMP7) (AID 2283183)).
Chain of human Matrix Metalloproteinase-7 (MMP7), MMP7 (gene 4316) (P09237 whole entry, looked up): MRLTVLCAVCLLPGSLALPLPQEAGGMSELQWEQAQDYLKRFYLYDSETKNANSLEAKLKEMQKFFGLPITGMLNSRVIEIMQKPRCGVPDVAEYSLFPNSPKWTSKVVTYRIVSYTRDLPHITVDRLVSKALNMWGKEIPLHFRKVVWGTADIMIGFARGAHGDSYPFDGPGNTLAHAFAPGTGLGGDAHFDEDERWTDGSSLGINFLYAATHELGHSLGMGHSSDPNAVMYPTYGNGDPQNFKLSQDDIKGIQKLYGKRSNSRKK
Outline: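 Cell-free fluorescence enzymatic assay read 1 h after compound addition, activity loss analyzed against DMSO. Primary duplicate testing at 25 uM; compounds meeting threshold rerun in singleton concentration-response up to 50 uM.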
With [As]#[In] the outcome was “inactive”.
CC(C)COC(=O)c1ccccc1C(=O)OCC(C)C was tested, and the outcome was “inactive”.
With CC(C)N(Cc1ccccc1)C(=O)C(C)(C)C the outcome was “inactive”.
For CCC[CH2][Sn]([Cl])([CH2]CCC)[CH2]CCC, the AC50 was 12.8 µM (active).

What follows are compounds tested against human Matrix Metalloproteinase-2 (MMP2), MMP2 (gene 4313) (UniProt P08253) (assay: NVS_ENZ_hMMP2: NovaScreen (NVS) Enzymatic Assay for human Matrix Metalloproteinase-2 (MMP2) (AID 2283184)).
Chain of human Matrix Metalloproteinase-2 (MMP2), MMP2 (gene 4313) (P08253 whole entry, looked up): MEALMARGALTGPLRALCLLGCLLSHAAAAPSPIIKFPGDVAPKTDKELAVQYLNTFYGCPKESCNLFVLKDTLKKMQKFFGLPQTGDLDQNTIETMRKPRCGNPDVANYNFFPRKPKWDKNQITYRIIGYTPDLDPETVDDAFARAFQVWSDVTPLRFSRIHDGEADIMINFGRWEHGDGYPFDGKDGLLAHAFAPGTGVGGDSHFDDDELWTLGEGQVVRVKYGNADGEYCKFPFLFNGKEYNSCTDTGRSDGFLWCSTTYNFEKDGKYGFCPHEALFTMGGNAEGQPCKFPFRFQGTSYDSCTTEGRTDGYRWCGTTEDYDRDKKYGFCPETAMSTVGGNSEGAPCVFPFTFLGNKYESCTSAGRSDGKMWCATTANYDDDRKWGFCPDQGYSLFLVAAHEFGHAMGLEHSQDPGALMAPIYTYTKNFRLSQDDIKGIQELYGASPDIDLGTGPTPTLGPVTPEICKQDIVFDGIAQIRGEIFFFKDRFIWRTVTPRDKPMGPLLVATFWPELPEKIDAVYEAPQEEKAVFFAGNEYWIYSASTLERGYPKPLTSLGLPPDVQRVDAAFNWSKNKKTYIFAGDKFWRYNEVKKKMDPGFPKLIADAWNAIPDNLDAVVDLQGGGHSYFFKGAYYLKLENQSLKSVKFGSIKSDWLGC
Method: as §4, with “NVS_ENZ_hMMP2” for “NVS_ENZ_hMMP1”, “plate.NVS_ENZ_hMMP2” for “plate.NVS_ENZ_hMMP1”, “NVS_ENZ_hMMP2,” for “NVS_ENZ_hMMP1,”, “MMP2.” for “MMP1.”
as §2
With Clc1ccc(C(c2ccc(Cl)cc2)C(Cl)(Cl)Cl)cc1 the outcome was “inactive”.
For Nc1ccc(Oc2ccc(N)cc2)cc1, the AC50 was 19.2 µM (active).
For CCCCCOC(=O)c1ccccc1C(=O)OCCCCC, the outcome was “inactive”.
In the case of Cc1ccc(N=C=O)cc1N=C=O, the AC50 was 10.3 µM (active).
